Among the data in PubChem BioAssay (NCATS) are max response values, retold here.

Inconclusive results are not listed. Peptide text beside a SMILES is read from it.

The assay can be described thus: qHTS Assay for Lipid Storage Modulators (AID 1519). The conditions noted are these: Drosophila S3 cells, BODIPY lipid droplet/cell ratio, laser cytometry; measured here: lipid channel max response; cells loaded with oleic acid. The procedure, abridged: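 Cells seeded at 5,000 per well were treated with compounds over a concentration series and loaded with oleic acid (400 uM, as added). Lipid droplet fluorescence (488 nm excitation, 500-530 nm channel) was read by laser-scanning cytometry and normalized to 20 uM Triacsin C.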
A general note: Quantitative high-throughput screening tests each substance at several concentrations.
Regarding `CC(=O)N1CCCC1C(=O)O` (stereo unspecified), the max response worked out at 9.22%. Take `COc1c(O)cc2c(c1O)C1OC(CO)C(O)[C@H](O)[C@H]1OC2=O` (stereo partly specified): the max response is 14.2%. For `CC(C)CCCC(C)C1CCC2C3CC[C@H]4CC(=O)CC[C@@]4(C)C3CC[C@@]12C` (stereo partly specified), the max response came to 10.7%. With `COc1cc(/C=C/C(=O)O)cc(OC)c1OC` the figure was 14.9%.

`CC(=O)NC(CC(=O)O)C(=O)NC(CCC(=O)O)C(=O)O` (stereo not drawn) (Ac-Asp-Glu-OH; configuration not given here): the max response came to 18.5%.

Turning to `CC1(C)OC2C[C@](O)(C(N)=O)C[C@H](O)[C@H]2O1` (stereo partly specified), the max response turned out to be 23.7%.

Turning to `O=c1[nH]c(Cl)nc2c1ncn2C1OC(CO)C(O)C1O` (stereo unspecified), the max response was found to be 10.3%. With `Nc1nc2c(ncn2C2OC(CO)CC2O)c(=O)[nH]1` (stereo unspecified) the figure was 10.6%. Under `CS(=O)(=O)c1ccc(C(O)C(CO)NC(=O)C(Cl)Cl)cc1` (stereo unspecified) stands 13.6%; under `CC1(C)CC2C1CC[C@]1(C)CCC3C(C(=O)O)CC(=O)O[C@]32C1` (stereo partly specified), 10.6%. Take `CC(=O)Oc1ccc2c(c1OC(C)=O)OCC1(O)Cc3c(cc(OC(C)=O)c(OC(C)=O)c3OC(C)=O)C21` (stereo unspecified): the max response is 11.3%.

With `CC1=CC2C(C(C)C)CCC(C)(O)C2CC1` (stereo unspecified), the max response was -6.55%. With `O=C(/C=C/C(=O)Oc1ccccc1C(=O)O)Oc1ccccc1C(=O)O` the figure was 13.2%; with `COc1ccc(-c2oc3c(CC=C(C)C)c(O[C@H]4OC(CO)C(O)C(O)C4O)cc(O)c3c(=O)c2O[C@@H]2OC(C)C(O)C(O)C2O)cc1` (stereo partly specified), 29.5%; with `C=C1CCC(O)C/C1=C/C=C1\CCC[C@@]2(C)C(C(C)/C=C/C(C)C(C)C)CC[C@@H]12` (stereo partly specified), 55.4%.

On to `CC1O[C@@H](Oc2c(-c3ccc(O)c(O)c3)oc3cc(O)cc(O)c3c2=O)C(O)C(O)C1O` (stereo partly specified), for which the max response is 40.6%.
